Several values for one entry are separate records, joined by “and”; a condition that tells them apart may be missing. Equal entries are not always repeated. Results filed as inconclusive are left out. More than one record can exist for a structure, and the calls need not agree. Activity calls are given as the source filed them. Unless noted, the call rests on the fitted dose curve; in most records, active means well fitted curve in the direction sought with a large enough effect in the repeat runs; inconclusive means weak or mixed curves; inactive means no such curve, though single readings can be large; an effect the other way counts as inactive or inconclusive.
How the values were obtained:
[1] = qHTS assay to identify small molecule antagonists of the thyroid receptor (TR) signaling pathway - cell viability counter screen (AID 743064); further: nearly all actives have a fitted effect of over 50% in size; further: potency means the concentration at half of the fitted maximal effect
Summary of the method: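 Rat GH3 pituitary tumor cells stably expressing two TR response elements driving luciferase were plated, rested 4 h, then dosed with library compounds and T3 (1 nM final). After 23.5 h at 37 °C, CellTiter-Fluor was added for 30 min and fluorescence recorded.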

[2] = tested on: thyroid hormone receptor (rat, GH3 cells); test: qHTS assay to identify small molecule agonists of the thyroid receptor (TR) signaling pathway (AID 743066; calls by dose curve)
[3] = target: Estrogen receptor (Homo sapiens) (UniProt P03372); test: qHTS assay to identify small molecule antagonists of the estrogen receptor alpha (ER-alpha) signaling pathway (AID 743069; active means well fitted curve in the direction sought with a large enough effect in the signal ratio in the repeat runs, not every such curve was filed as active; the % refers to the signal ratio)
Chain of Estrogen receptor (Homo sapiens) (P03372 whole entry, looked up): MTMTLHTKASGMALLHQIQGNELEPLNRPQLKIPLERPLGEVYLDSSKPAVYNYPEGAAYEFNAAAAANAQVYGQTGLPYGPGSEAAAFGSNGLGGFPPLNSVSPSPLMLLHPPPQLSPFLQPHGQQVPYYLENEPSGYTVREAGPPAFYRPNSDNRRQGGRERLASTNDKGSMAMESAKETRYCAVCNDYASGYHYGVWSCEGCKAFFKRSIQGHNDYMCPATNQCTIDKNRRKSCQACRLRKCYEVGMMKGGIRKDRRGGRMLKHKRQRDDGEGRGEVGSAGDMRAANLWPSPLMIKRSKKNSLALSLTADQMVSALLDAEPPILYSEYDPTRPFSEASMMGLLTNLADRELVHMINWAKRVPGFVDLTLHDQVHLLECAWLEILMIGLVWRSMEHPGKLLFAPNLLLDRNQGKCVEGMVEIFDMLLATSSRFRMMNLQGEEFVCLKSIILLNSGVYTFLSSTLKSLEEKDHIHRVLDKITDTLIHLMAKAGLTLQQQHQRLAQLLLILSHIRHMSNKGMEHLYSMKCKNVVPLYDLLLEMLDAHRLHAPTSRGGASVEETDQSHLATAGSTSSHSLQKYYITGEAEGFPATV
Summary of the method: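 HEK293 ER-alpha-UAS-bla GripTite cells, held overnight in 2% charcoal-stripped FBS, 5,000 cells/well, preincubated 4 h, then compound plus 17beta-estradiol for 18 h at 37C. Beta-lactamase read by LiveBLAzer B/G FRET substrate, 2 h at room temperature.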

[4] = qHTS assay to identify small molecule antagonists of the estrogen receptor alpha (ER-alpha) signaling pathway - cell viability counter screen (AID 743074; calls by dose curve;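 further: HEK293 cells carrying ER-alpha-UAS-bla reporter stimulated with 17beta-estradiol; nearly all actives have a fitted effect of over 45% in size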)
[5] = target: Estrogen receptor (Homo sapiens) (UniProt P03372); test: qHTS assay to identify small molecule agonists of the estrogen receptor alpha (ER-alpha) signaling pathway (AID 743075; calls by dose curve)
[6] = qHTS assay to identify small molecule antagonists of the estrogen receptor alpha (ER-alpha) signaling pathway using the BG1 cell line (AID 743080; calls by dose curve;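 further: BG1 cells stimulated with 17beta-estradiol alongside compound; nearly all actives have a fitted effect of over 25% in size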; further: potency means the concentration at half of the fitted maximal effect)
Summary of the method: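 After 5 days in phenol-red-free 10% charcoal-stripped FBS medium, BG1-Luc-4E2 cells were seeded, left 24 h at 37 C, co-treated with compounds and 17beta-estradiol for 21.5 h, then assayed for viability and luciferase.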

[7] = qHTS assay to identify small molecule antagonists of the estrogen receptor alpha (ER-alpha) signaling pathway using the BG1 cell line - cell viability counter screen (AID 743081);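 further: compound given together with 17beta-estradiol as the ER stimulus; series mostly up to about 70 µM; nearly all actives have a fitted effect of over 45% in size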
Aromatase (Homo sapiens) = Aromatase (Homo sapiens) (UniProt P11511); test: qHTS assay to identify aromatase inhibitors (AID 743083); further: series mostly up to about 70 µM; nearly all actives have a fitted effect of over 55% in size
Chain of Aromatase (Homo sapiens) (P11511 whole entry, looked up): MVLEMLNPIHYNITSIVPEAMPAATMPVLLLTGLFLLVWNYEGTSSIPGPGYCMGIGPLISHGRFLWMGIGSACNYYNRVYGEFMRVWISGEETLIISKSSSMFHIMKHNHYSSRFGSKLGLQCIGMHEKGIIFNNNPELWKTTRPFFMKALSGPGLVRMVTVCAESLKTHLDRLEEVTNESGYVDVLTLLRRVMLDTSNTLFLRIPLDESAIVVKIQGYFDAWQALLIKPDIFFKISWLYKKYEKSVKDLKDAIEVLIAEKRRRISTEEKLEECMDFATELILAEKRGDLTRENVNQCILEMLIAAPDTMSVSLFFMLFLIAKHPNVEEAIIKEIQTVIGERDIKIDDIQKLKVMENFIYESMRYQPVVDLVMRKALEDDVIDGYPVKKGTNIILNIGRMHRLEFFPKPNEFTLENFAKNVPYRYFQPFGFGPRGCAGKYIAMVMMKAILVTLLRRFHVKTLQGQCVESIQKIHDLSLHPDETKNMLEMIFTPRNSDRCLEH

[8] = qHTS assay to identify aromatase inhibitors - cell viability counter screen (AID 743084);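 further: cells stimulated with testosterone during compound exposure; nearly all actives have a fitted effect of over 55% in size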; further: potency means the concentration at half of the fitted maximal effect
[9] = target: Aryl hydrocarbon receptor (Homo sapiens) (UniProt P35869); test: qHTS assay to identify small molecule that activate the aryl hydrocarbon receptor (AhR) signaling pathway (AID 743085);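 further: HG2L7.5c1 human HepG2 liver cells with stably integrated DRE-driven firefly reporter; series mostly up to about 70 µM; nearly all actives have a fitted effect of over 15% in size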
Chain of Aryl hydrocarbon receptor (Homo sapiens) (P35869 whole entry, looked up): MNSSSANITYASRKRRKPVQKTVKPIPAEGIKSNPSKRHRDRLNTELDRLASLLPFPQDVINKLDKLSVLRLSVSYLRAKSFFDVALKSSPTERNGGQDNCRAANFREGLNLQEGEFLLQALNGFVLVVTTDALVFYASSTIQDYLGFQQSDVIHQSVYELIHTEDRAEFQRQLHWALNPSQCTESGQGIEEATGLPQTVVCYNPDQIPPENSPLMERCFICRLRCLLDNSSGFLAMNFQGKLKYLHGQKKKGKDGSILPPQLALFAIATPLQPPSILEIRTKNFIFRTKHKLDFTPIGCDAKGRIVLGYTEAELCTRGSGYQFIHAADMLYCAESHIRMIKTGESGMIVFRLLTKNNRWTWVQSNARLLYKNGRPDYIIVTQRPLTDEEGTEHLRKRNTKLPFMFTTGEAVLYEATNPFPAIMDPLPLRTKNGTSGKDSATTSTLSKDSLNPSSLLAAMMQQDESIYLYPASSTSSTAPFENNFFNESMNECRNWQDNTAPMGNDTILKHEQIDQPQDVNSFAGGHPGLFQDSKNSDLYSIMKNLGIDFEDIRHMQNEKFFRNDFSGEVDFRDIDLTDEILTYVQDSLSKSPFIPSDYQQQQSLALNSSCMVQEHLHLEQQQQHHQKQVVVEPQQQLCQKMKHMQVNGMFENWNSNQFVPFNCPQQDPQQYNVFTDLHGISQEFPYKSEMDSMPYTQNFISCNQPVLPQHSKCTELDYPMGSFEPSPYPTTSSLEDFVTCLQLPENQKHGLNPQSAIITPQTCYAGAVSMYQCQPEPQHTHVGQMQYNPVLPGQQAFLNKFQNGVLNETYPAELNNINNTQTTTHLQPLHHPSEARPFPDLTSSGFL
Summary of the method: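 Compounds were tested in HepG2 hepatocellular carcinoma cells harbouring a stably integrated luciferase gene under control of 20 DREs. Increased reporter signal after 24 h treatment at 37C was taken as AhR activation.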

[10] = qHTS assay to identify small molecule that activate the aryl hydrocarbon receptor (AhR) signaling pathway - cell viability counter screen (AID 743086); further: nearly all actives have a fitted effect of over 45% in size; further: potency means the concentration at half of the fitted maximal effect
Summary of the method: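 HepG2-AhR-luc (HG2L7.5c1) cells, 4000/well, treated 24 h at 37 C with compound; viability measured as CellTiter-Fluor fluorescence after 30 min in the same wells as the luciferase read.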

[11] = target: Peroxisome proliferator-activated receptor gamma (Homo sapiens) (UniProt P37231); test: qHTS assay to identify small molecule agonists of the peroxisome proliferator-activated receptor gamma (PPARg) signaling pathway (AID 743094; active means well fitted activation curve with a large enough effect in the signal ratio in the repeat runs, not every such curve was filed as active; the % refers to the signal ratio)
Chain of Peroxisome proliferator-activated receptor gamma (Homo sapiens) (P37231 whole entry, looked up): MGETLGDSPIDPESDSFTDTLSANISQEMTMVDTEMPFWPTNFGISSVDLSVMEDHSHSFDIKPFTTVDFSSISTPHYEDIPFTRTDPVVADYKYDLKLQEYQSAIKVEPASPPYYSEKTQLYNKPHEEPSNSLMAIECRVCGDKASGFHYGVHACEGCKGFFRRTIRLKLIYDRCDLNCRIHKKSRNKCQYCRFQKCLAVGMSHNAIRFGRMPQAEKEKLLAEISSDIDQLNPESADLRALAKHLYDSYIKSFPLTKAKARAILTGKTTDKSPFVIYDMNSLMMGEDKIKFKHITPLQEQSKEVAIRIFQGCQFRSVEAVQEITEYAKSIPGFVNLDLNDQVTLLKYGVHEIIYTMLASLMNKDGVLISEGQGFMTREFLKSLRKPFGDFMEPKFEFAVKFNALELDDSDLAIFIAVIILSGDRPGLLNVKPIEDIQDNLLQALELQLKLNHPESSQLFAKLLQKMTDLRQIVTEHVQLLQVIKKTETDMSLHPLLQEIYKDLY
Summary of the method: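 Quantitative HTS agonist mode: stable HEK293H line with UAS-beta-lactamase reporter under PPARg control, 17 h compound exposure at 37C, fluorescence after 1 h FRET substrate loading at room temperature.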

[12] = target: Estrogen receptor (Homo sapiens) (UniProt P03372); test: qHTS assay to identify small molecule agonists of the estrogen receptor alpha (ER-alpha) signaling pathway using the BG1 cell line (AID 743079); further: nearly all actives have a fitted effect of over 20% in size; further: potency means the concentration at half of the fitted maximal effect

Measured: Potency

NC(N)=NCc1cccc(I)c1
active: [6] 21.1 µM and 11.9 µM
inactive: [1] | [2] | [3] | [4] | [5] | [7] | Aromatase (Homo sapiens) | [8] | [9] | [10] | [11]

CCCC(CCC)C(=O)OC1C[C@H]2CC[C@@H](C1)[N+]2(C)C (stereo partly drawn)
inactive: [1] | [2] | [4] | [7] | Aromatase (Homo sapiens) | [8] | [9] | [10] | [11]

CC(C)[N+]1(C)[C@@H]2CC[C@H]1CC(OC(=O)C(CO)c1ccccc1)C2 (stereo partly drawn)
26.6 µM (active) and inactive: [12]
inactive: [1] | [2] | [3] | [4] | [5] | [6] | [7] | [8] | [10] | [11]

CC(C)COC(=O)OCN1C(=O)CN(CCN2CC(=O)N(COC(=O)OCC(C)C)C(=O)C2)CC1=O
inactive: [1] | [2] | [3] | [4] | [5] | [12] | [6] | [7] | Aromatase (Homo sapiens) | [8] | [10] | [11]

N[C@H](CO)C(=O)O
inactive: [1] | [2] | [4] | [7] | Aromatase (Homo sapiens) | [8] | [9] | [10] | [11]

CNC(=O)OCc1cccc(COC(=O)NC)n1
inactive: [1] | [2] | [4] | [7] | Aromatase (Homo sapiens) | [8] | [9] | [10] | [11]

O=C1c2ccccc2C(=O)C1c1ccc(F)cc1
inactive: [1] | [2] | [3] | [5] | [12] | [6] | [7] | Aromatase (Homo sapiens) | [8] | [10] | [11]

CC(C)C[C@H](NC(=O)[C@@H](COC(C)(C)C)NC(=O)[C@H](Cc1ccc(O)cc1)NC(=O)[C@H](CO)NC(=O)[C@H](Cc1c[nH]c2ccccc12)NC(=O)[C@H](Cc1cnc[nH]1)NC(=O)[C@@H]1CCC(=O)N1)C(=O)N[C@@H](CCCN=C(N)N)C(=O)N1CCC[C@H]1C(=O)NNC(N)=O
inactive: [1] | [2] | [4] | [6] | [7] | Aromatase (Homo sapiens) | [8] | [10] | [11]

CC[C@H]1OC(=O)[C@H](C)C(=O)[C@H](C)[C@@H](O[C@@H]2O[C@H](C)C[C@H](N(C)C)[C@H]2O)[C@](C)(OC)C[C@@H](C)C(=O)[C@H](C)[C@H]2N(CCCCn3cnc(-c4cccnc4)c3)C(=O)O[C@]12C
inactive: [1] | [2] | [3] | [4] | [5] | [12] | [6] | [7] | Aromatase (Homo sapiens) | [9] | [11]
inactive and 21.1 µM (active): [10]
inactive and 15 µM (active): [8]

CC/C=C\C/C=C\C/C=C\C/C=C\C/C=C\CCCC(=O)O
inactive: [1] | [2] | [3] | [4] | [5] | [12] | [6] | [7] | Aromatase (Homo sapiens) | [8] | [10]

O=C1c2ccccc2CN2C(=O)c3ccccc3CN12
inactive: [1] | [2] | [3] | [4] | [5] | [12] | [6] | [7] | Aromatase (Homo sapiens) | [8] | [9] | [10] | [11]

CCCCCCCCCCCCCC(=O)OCC(COP(=O)([O-])OCC[N+](C)(C)C)OC(=O)CCCCCCCCCCCCC (stereo not drawn)
inactive: [1] | [2] | [3] | [4] | [5] | [12] | [6] | Aromatase (Homo sapiens) | [8] | [9] | [10] | [11]

CCN(CC)CCn1c(=O)c(Cc2ccc(OC)cc2)nc2ccccc21
active: [1] 26.6 µM
inactive: [2] | [3] | [4] | [5] | [12] | [6] | [7] | Aromatase (Homo sapiens) | [8] | [10] | [11]

N#Cc1c(N(CC(=O)O)CC(=O)O)sc(C(=O)O)c1CC(=O)O
inactive: [1] | [2] | [3] | [4] | [5] | [6] | [7] | Aromatase (Homo sapiens) | [8] | [9] | [10] | [11]

CC/C=C\C/C=C\C/C=C\C/C=C\C/C=C\C/C=C\CCC(=O)O
inactive: [1] | [2] | [3] | [4] | [5] | [12] | [6] | [7] | Aromatase (Homo sapiens) | [8] | [9] | [10] | [11]
